Experimental findings from PubChem BioAssay (Tox21) are described below.

Results filed as inconclusive are left out. Entries that show only a call come without a potency. Activity calls are given as the source filed them. Unless noted, calls come from the whole dose curve.
Potency is the fitted concentration of half-maximal effect.

Sequence of Acetylcholinesterase (Homo sapiens) (P22303 whole entry, looked up): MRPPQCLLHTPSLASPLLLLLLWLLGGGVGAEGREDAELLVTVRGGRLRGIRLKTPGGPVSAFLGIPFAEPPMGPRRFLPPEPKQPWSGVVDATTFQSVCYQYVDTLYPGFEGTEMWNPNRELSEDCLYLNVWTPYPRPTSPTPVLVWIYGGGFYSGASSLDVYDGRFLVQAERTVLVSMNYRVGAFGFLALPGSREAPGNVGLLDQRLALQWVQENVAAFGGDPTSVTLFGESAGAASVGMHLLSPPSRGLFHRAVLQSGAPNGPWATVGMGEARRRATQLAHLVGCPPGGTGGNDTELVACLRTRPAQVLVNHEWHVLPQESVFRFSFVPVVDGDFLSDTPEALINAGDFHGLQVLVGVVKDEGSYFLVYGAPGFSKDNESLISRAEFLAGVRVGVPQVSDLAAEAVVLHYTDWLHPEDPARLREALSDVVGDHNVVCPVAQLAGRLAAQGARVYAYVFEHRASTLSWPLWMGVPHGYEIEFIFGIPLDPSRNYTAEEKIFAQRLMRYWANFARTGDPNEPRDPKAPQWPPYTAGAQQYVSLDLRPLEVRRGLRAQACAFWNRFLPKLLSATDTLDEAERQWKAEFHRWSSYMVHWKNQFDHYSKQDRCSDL

The target in the first experiment is Acetylcholinesterase (Homo sapiens) (UniProt P22303). The experiment is described as follows: Acetylcholinesterase (AChE) small molecule antagonists: enzyme-based qHTS assay with human liver microsomes (AID 1347399). Note: nearly all actives have a fitted effect of over 60% in size. The conditions noted are these: Potency: qHTS inhibition; series mostly up to 115 µM. Summed up:
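Recombinant human AChE (50 mU/mL in the enzyme mix) and human liver microsomes (0.25 mg/mL final) were preincubated with compound and NADPH (0.25 mg/mL final) for 30 min at 37 C. Acetylthiocholine/DTNB was then added; thiocholine was read colorimetrically after 10 min at room temperature.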
As for `CC(C)(c1ccc(O)c(-c2ccccc2)c1)c1ccc(O)c(-c2ccccc2)c1`, the Potency entry was “inactive”.

Consider `Fc1ccc(Oc2ccnc3cc(Cl)cc(Cl)c23)cc1`, for which the Potency entry was “inactive”.

As to `COc1cc(C=O)cc2c1[C@H](COC(N)=O)[C@]1(OC(C)=O)ON2C[C@H]2[C@@H]1N2C(C)=O`, the Potency entry is “inactive”.

As for `O=c1ssc(Cl)c1Cl`, the Potency result was “inactive”.

In the case of `c1cc[c]([Sb]([c]2ccccc2)[c]2ccccc2)cc1`, the Potency entry was “inactive”.

For `C[C@]12CC[C@@H]3c4ccc(OC(=O)N(CCCl)CCCl)cc4CC[C@H]3[C@@H]1CC[C@@H]2O`, the Potency result is “inactive”.

On to `C=CC(=O)OCCCCOC(=O)C=C`, for which the Potency entry was “inactive”.

In the case of `O=[N+]([O-])c1cc(Cl)ccc1Cl`, the Potency entry is “inactive”.

For `ClCc1ccccc1CCl`, the Potency entry was “inactive”.

As for `NC(=O)CCl`, the Potency entry was “inactive”.

As for `CC1(c2ccc(Oc3ccccc3)cc2)OC(=O)N(Nc2ccccc2)C1=O` (configuration not stated), the Potency result is “inactive”.

As to `COC(=O)N(C(=O)N1COC2(C(=O)OC)Cc3cc(Cl)ccc3C2=N1)c1ccc(OC(F)(F)F)cc1` (configuration not stated), the Potency result was “inactive”.

With `Cc1c(Cl)c(=O)oc2cc(OP(=O)(OCCCl)OCCCl)ccc12`, the Potency is 3.09 µM (active).

Regarding `O=C1NCN(c2ccccc2)C12CCN(CC1COc3ccccc3O1)CC2` (configuration not stated), the Potency result was “inactive”.

Turning to `CCC(C)(C)C(=O)OC1=C(c2ccc(Cl)cc2Cl)C(=O)OC12CCCCC2`, the Potency entry is “inactive”.

As for `C[C@H]1O[C@@H](O[C@H]2[C@@H](O)C[C@H](O[C@H]3[C@@H](O)C[C@H](O[C@H]4CC[C@@]5(C)[C@H](CC[C@@H]6[C@@H]5CC[C@]5(C)[C@@H](C7=CC(=O)OC7)CC[C@]65O)C4)O[C@@H]3C)O[C@@H]2C)C[C@H](O)[C@@H]1O`, the Potency entry is “inactive”.

Turning to `CCC(C)c1cc(C(C)(C)C)cc(-n2nc3ccccc3n2)c1O` (configuration not stated), the Potency entry was “inactive”.

As to `Oc1ccc(C(=C(Cl)Cl)c2ccc(O)cc2)cc1`, the Potency result was “inactive”.

As for `CC(C)OC(=S)S`, the Potency entry is “inactive”.

Regarding `CCCCN(CCCC)C(=S)[S-].CCCCN(CCCC)C(=S)[S-].[Zn+2]`, the Potency entry was “inactive”.

Take `Oc1ccc(C2(c3ccc(O)cc3)c3ccccc3-c3ccccc32)cc1`: the Potency result was “inactive”.

For the molecule `O=C(Nc1ccc2[nH]ccc2c1)c1cc2cc(F)ccc2n1Cc1cccc(F)c1`, the Potency entry is “inactive”.

With `Nc1ccccc1C(=O)OC/C=C/c1ccccc1`, the Potency entry is “inactive”.

`COc1ccc(OC)c(CC(C)N)c1` (configuration not stated): the Potency result was “inactive”.

On to `CC(Cl)CN(C)C` (configuration not stated), for which the Potency result is “inactive”.

Take `CCCCCCCCCCCCCC[P+](CCCCCC)(CCCCCC)CCCCCC` (tested in a mixture with another compound): the Potency result was “inactive”.

On to `CCCCCCCCCCCCCCCCCCn1cc[n+](C)c1`, for which the Potency entry is “inactive”.

As for `c1ccc2cc3c(cc2c1)-c1cccc2cccc-3c12`, the Potency result was “inactive”.

For the molecule `CN(C)S(=O)(=O)N(SC(F)(Cl)Cl)c1ccccc1`, the Potency is 71 µM (active).

For the molecule `[CH3][Hg][Cl]`, the Potency result was “inactive”.

With `C=CC(=O)OCC(COC(=O)C=C)(COC(=O)C=C)COC(=O)C=C`, the Potency entry was “inactive”.

Regarding `COC[C@H](C)N(C(=O)CCl)c1c(C)csc1C`, the Potency entry was “inactive”.

The target of another experiment is Cytochrome P450 2D6 (Homo sapiens) (UniProt P10635). The experiment is described as follows: Cytochrome P450 Family 2 Subfamily D Member 6 (CYP2D6) small molecule antagonists: luciferase reporter qHTS assay (AID 1671196; active = well fitted inhibition curve with a large enough effect in the repeat runs; note: nearly all actives have a fitted effect of over 50% in size). The conditions noted are these: P450-Glo CYP2D6 enzyme assay, luciferin luminescence, 1 h; series mostly up to 115 µM. An outline of the steps: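 Each well received CYP2D6 with its proluciferin substrate and chemical, sat 10 min, then got NADPH regeneration solution for 1 h at room temperature. Luminescence in RLU served as the activity measure.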
Sequence of Cytochrome P450 2D6 (Homo sapiens) (P10635 whole entry, looked up): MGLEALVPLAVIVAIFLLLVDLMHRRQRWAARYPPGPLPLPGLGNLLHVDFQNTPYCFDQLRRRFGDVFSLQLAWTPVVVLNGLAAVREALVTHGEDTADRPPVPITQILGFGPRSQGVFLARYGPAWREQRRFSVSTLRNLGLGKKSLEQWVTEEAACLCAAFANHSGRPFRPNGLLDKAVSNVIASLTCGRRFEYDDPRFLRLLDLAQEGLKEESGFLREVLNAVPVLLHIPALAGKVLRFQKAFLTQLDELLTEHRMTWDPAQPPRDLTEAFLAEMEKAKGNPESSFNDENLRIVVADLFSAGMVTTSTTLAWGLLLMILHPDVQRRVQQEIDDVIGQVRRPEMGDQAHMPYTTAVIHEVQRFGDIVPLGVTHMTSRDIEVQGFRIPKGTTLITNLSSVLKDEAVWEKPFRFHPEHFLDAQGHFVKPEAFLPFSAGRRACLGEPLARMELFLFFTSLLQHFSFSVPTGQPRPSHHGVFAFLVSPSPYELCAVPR
As for `CC(C)(c1ccc(O)c(-c2ccccc2)c1)c1ccc(O)c(-c2ccccc2)c1`, the Potency was 63.3 µM (active).

`Fc1ccc(Oc2ccnc3cc(Cl)cc(Cl)c23)cc1`: the Potency is 35.6 µM (active).

Turning to `N#CCCC(Br)(C#N)CBr` (configuration not stated), the Potency entry was “inactive”.

Consider `COc1cc(C=O)cc2c1[C@H](COC(N)=O)[C@]1(OC(C)=O)ON2C[C@H]2[C@@H]1N2C(C)=O`, for which the Potency entry was “inactive”.

For the molecule `O=c1ssc(Cl)c1Cl`, the Potency is 63.3 µM (active).

For `c1cc[c]([Sb]([c]2ccccc2)[c]2ccccc2)cc1`, the Potency entry was “inactive”.

With `C[C@]12CC[C@@H]3c4ccc(OC(=O)N(CCCl)CCCl)cc4CC[C@H]3[C@@H]1CC[C@@H]2O`, the Potency result was “inactive”.

Regarding `C=CC(=O)OCCCCOC(=O)C=C`, the Potency entry was “inactive”.

In the case of `O=[N+]([O-])c1cc(Cl)ccc1Cl`, the Potency result was “inactive”.

As for `NC(=O)CCl`, the Potency entry is “inactive”.

On to `CC1(c2ccc(Oc3ccccc3)cc2)OC(=O)N(Nc2ccccc2)C1=O` (configuration not stated), for which the Potency result was “inactive”.

`COC(=O)N(C(=O)N1COC2(C(=O)OC)Cc3cc(Cl)ccc3C2=N1)c1ccc(OC(F)(F)F)cc1` (configuration not stated): the Potency entry is “inactive”.

In the case of `Cc1c(Cl)c(=O)oc2cc(OP(=O)(OCCCl)OCCCl)ccc12`, the Potency is 3.47 µM (active).

Consider `O=C1NCN(c2ccccc2)C12CCN(CC1COc3ccccc3O1)CC2` (configuration not stated), for which the Potency was 0.11 µM (active).

`CCC(C)(C)C(=O)OC1=C(c2ccc(Cl)cc2Cl)C(=O)OC12CCCCC2`: the Potency result was “inactive”.

With `C[C@H]1O[C@@H](O[C@H]2[C@@H](O)C[C@H](O[C@H]3[C@@H](O)C[C@H](O[C@H]4CC[C@@]5(C)[C@H](CC[C@@H]6[C@@H]5CC[C@]5(C)[C@@H](C7=CC(=O)OC7)CC[C@]65O)C4)O[C@@H]3C)O[C@@H]2C)C[C@H](O)[C@@H]1O`, the Potency result is “inactive”.

For `CCC(C)c1cc(C(C)(C)C)cc(-n2nc3ccccc3n2)c1O` (configuration not stated), the Potency entry is “inactive”.

Turning to `Oc1ccc(C(=C(Cl)Cl)c2ccc(O)cc2)cc1`, the Potency entry is “inactive”.

`CC(C)OC(=S)S`: the Potency result is “inactive”.

Consider `Oc1ccc(C2(c3ccc(O)cc3)c3ccccc3-c3ccccc32)cc1`, for which the Potency was 79.6 µM (active).

For the molecule `O=C(Nc1ccc2[nH]ccc2c1)c1cc2cc(F)ccc2n1Cc1cccc(F)c1`, the Potency was 15.9 µM (active).

For `CCc1ccccc1C`, the Potency result is “inactive”.

Regarding `COc1ccc(OC)c(CC(C)N)c1` (configuration not stated), the Potency is 7.62 µM (active).

On to `CC(Cl)CN(C)C` (configuration not stated), for which the Potency entry is “inactive”.

Consider `CCCCCCCCCCCCCC[P+](CCCCCC)(CCCCCC)CCCCCC` (tested in a mixture with another compound), for which the Potency was 1.26 µM (active).

On to `CCCCCCCCCCCCCCCCCCn1cc[n+](C)c1`, for which the Potency was 0.888 µM (active).

On to `c1ccc2cc3c(cc2c1)-c1cccc2cccc-3c12`, for which the Potency result is “inactive”.

Turning to `[CH3][Hg][Cl]`, the Potency result is “inactive”.

Turning to `C=CC(=O)OCC(COC(=O)C=C)(COC(=O)C=C)COC(=O)C=C`, the Potency was 28.3 µM (active).

For the molecule `COC[C@H](C)N(C(=O)CCl)c1c(C)csc1C`, the Potency result was “inactive”.
